In PubChem BioAssay AID651828 (ICCB-Longwood Screening Facility, Harvard Medical School, 2012):
Several values for one entry are separate records, joined by “and”; a condition that tells them apart may be missing. Equal entries are not always repeated. Out of some 20,000 compounds screened, about 25 (0.1%) were called active. Cut-off read from the data, not from the text of the source: active = % bound below about 75%; inactive = the rest. This excerpt belongs to a sample that is enriched for actives.

Target: Nucleoprotein (Rift valley fever virus (strain ZH-548 M12)) (UniProt P21700)
Experiment: inhibitors of RVFV nucleoprotein–RNA binding, primary screen, biochemical, fluorescence polarization (AID 651828)
Settings: RVFV N-RNA binding, stronger effect = lower value, concentration not given here

Nucleoprotein (Rift valley fever virus (strain ZH-548 M12)), sequence (P21700 whole entry, looked up): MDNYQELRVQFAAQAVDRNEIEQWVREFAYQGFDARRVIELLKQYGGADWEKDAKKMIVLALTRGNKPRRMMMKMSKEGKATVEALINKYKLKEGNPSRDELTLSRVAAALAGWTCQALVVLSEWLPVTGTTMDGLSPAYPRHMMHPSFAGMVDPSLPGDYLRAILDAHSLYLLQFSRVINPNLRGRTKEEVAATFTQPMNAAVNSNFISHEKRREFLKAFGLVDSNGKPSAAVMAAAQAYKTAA

Structure (SMILES) | % bound
COC(=O)C1CC2=CC(=O)CCC2(C)C2C(O)CC3(C)C(CCC34CCC(=O)O4)C12 (centres undefined) | 103% (inactive)
C=CCn1c(O)c(N=N)c2ccccc21 | 97.3% (inactive)
CCC(=O)NC1(C(F)(F)F)C(=O)NC(C)=C1C(=O)OC (centres undefined) | 97% (inactive)
O=C(Nc1cccc(Nc2nccc(Nc3cccc(C(F)(F)F)c3)n2)c1)C1CC1 | 112% (inactive) and 103% (inactive)
O=c1[nH][nH]c(=O)n1/N=C/C=C\c1ccccc1 | 101% (inactive)
Cc1ccc(C(=O)c2sc3[nH]c(=O)c(C(=O)O)cc3c2N)cc1 | 97.7% (inactive)
Cc1cc(C)c2c(N)c(-c3n[nH]c(=S)n3C)sc2n1 | 98.2% (inactive)
COc1ccc(Cl)cc1NC(=S)N1CCCCC1CO (centres undefined) | 94.6% (inactive)
COc1cc(/C=C2/C(=N)N3N=C(c4ccccc4C)SC3=NC2=O)ccc1OC(=O)c1ccco1 | 91.3% (inactive)
COc1ccc(CCNC(=O)Nc2ccccc2C)cc1OC | 91.4% (inactive)
COc1ccc(C(C)=CC(=O)C(C)(C)C)cc1 | 96.7% (inactive)
O=S1(=O)CC(S(=O)(=O)c2ccccc2)c2ccccc21 (centres undefined) | 92.2% (inactive)
CN(C)S(=O)(=O)c1ccc(C(=O)Nc2nnc(C3CC3)o2)cc1 | 107% (inactive)
CN1CCC(N(C)C(=O)Nc2c[nH]c3ccccc23)CC1 | 96.9% (inactive)
O=C(c1cccc(N2C(=O)c3ccccc3C2=O)c1)N1CCOCC1 | 95% (inactive)
c1ccc2c(c1)OC1OC2Oc2ccccc21 | 98.8% (inactive)
O=C(O)CN1C(=O)/C(=C2/OC(=O)c3ccccc32)SC1=S | 95.4% (inactive)
COc1cccc(-c2ccc(=O)n(CC(=O)NCc3ccccc3)n2)c1 | 85% (inactive)
CN(C(=O)c1cc2cccnc2n(C)c1=O)c1ccccc1 | 93.7% (inactive)
C/C(=N\NC1=NCCCCC1)c1ccccc1 | 95.3% (inactive)
COc1ccc(CCNC(N)=O)cc1OC | 94.3% (inactive)
O=C1c2ccc(-c3nc4ccccc4c(=O)o3)cc2C(=O)N1c1ccc2c(c1)OCO2 | 90% (inactive)

Structure (SMILES) | % bound
Cc1ccc(-c2nn3c(C)nnc3c3ccccc23)cc1S(=O)(=O)N1CCCC1 | 93.1% (inactive)
Cc1ccc2oc(C(=O)N(C)c3ccccc3)c(C)c2c1 | 97.6% (inactive)
NS(=O)(=O)c1ccc(NS(=O)(=O)/C=C/c2ccccc2)cc1 | 80.7% (inactive)
COC(=O)c1ccc(CN2CCCC(C)C2)cc1 (centres undefined) | 100% (inactive)
Cc1nc2sc(C(c3ccccc3Cl)N(C)Cc3ccccc3)c(O)n2n1 (centres undefined) | 108% (inactive)
Nn1c(Cc2ccccc2)nnc1SCC(=O)Nc1ccccc1F | 91.9% (inactive)
CC(C)(O)C(/C=C/c1ccccc1)=N/NC(N)=O | 96.4% (inactive)
Cc1cccc(N2CCN(C(=O)N(C)C)CC2)c1C | 77.7% (inactive)
O=C(Nc1ccc(C(=O)N2CCCc3ccccc32)cc1)c1ccco1 | 95.2% (inactive)
COc1ccc(C2CC(=O)c3cnc(NCCN4CCOCC4)nc3C2)cc1 (centres undefined) | 89.7% (inactive)
Cc1nc(N)sc1-c1ccnc(Nc2cccc([N+](=O)[O-])c2)n1 | 104% (inactive)
O=c1cc(-c2ccccc2)nc(SCc2ccccn2)[nH]1 | 93.4% (inactive)
CC(Sc1nnc(-c2c[nH]c3ccccc23)n1C)c1ccccc1 (centres undefined) | 96.8% (inactive)
Cc1nc2cc3nc(-c4cccs4)cnc3cc2n1C | 115% (inactive)
Cc1nc(NNC(=O)c2ccccc2)cc(-c2ccccc2)n1 | 91.7% (inactive)
Cc1ccc(NC(=O)Nc2c(C)noc2-c2ccc(C(F)(F)F)cc2)cc1 | 97.4% (inactive)
CC(C)NC(=O)C(C)Oc1ccc(S(N)(=O)=O)cc1 (centres undefined) | 96.3% (inactive)
Cc1cc(Cl)ccc1NNC(=O)c1snnc1C | 109% (inactive)
CCOC(=O)c1cn[nH]c1NC(=S)Nc1ccccc1 | 98.6% (inactive)
CC(C)CC(=O)Nc1ccncc1 | 86% (inactive)
CS(=O)(=O)NCC(c1cccs1)N1CCc2ccccc21 (centres undefined) | 95.9% (inactive)
Cc1nc(SCC#N)c2c3c(sc2n1)CCCC3 | 103% (inactive)

Structure (SMILES) | % bound
CN(C)c1ccc(C=NCC(O)CN=Cc2ccc(N(C)C)cc2)cc1 (centres undefined) | 97.1% (inactive)
CN(C)C(=O)c1cc(Br)ccc1Cl | 99.9% (inactive)
COCn1c(=O)[nH]c2ccccc21 | 91.1% (inactive)
CCCNC1=C(c2ccc(OC)cc2)C(=O)c2ccccc21 | 95.2% (inactive)
O=C(Nc1c[nH]c2ccccc12)NC1CCCC1 | 94.2% (inactive)
CCOc1ccc(C(=O)Nc2cccc(-c3ccc4nncn4n3)c2)cc1 | 107% (inactive)
CC(=O)Oc1ccc(S(=NS(=O)(=O)c2ccccc2)c2ccc(OC(C)=O)cc2)cc1 | 94.2% (inactive)
COCC(=O)N1CCN(c2ccccn2)CC1 | 87.2% (inactive)
CNC(C)c1ccc(OC)c(OC)c1 (centres undefined) | 91% (inactive)
Nc1nonc1C(=NCc1ccccc1)NO | 96.3% (inactive)
CC[C@H](CO)Nc1nc(NCc2ccccc2O)c2ncn(C(C)C)c2n1 | 98.6% (inactive)
COc1ccc(N=Nc2c(-c3ccc(OC)cc3)[nH]oc2=O)cc1 | 75.1% (inactive)
O=C(CC1CCCC1)NCc1cn2ccsc2n1 | 97.9% (inactive)
CCN(CC)CCN1C(=O)C(O)=C(C(=O)/C=C/c2ccco2)C1c1ccc(OC)cc1 (centres undefined) | 97.9% (inactive)
CCOc1ccc(NC(=O)CSc2nc(=O)n(CCCN3CCOCC3)c3c2CCCC3)cc1 | 105% (inactive)
CC(c1ccccc1)n1c(SCc2nc(-c3ccc(C(C)(C)C)cc3)no2)n[nH]c1=O (centres undefined) | 95.1% (inactive)
O=C(CCc1ccccc1)NNc1ccc(F)cc1 | 104% (inactive)
C/C(=N\N1CCN(C)CC1)C1=C(O)c2ccccc2C1=O | 97.6% (inactive)
CNS(=O)(=O)c1ccc(NC(=O)C2CC3C=CC2C3)cc1 (centres undefined) | 99.1% (inactive)
c1ccc2c(c1)CC(Nc1ccc3cn[nH]c3c1)C2 | 84.9% (inactive)
